# Structures can show the parent of a compound that is named as a salt.
# System: MARIMO
# Assay: cell viability relative to vehicle control; higher = less cytotoxic
# Conditions: 10 µM; SRSF2 genotype: SRSF2 wt/wt
# Method in brief: (§1)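 Mutant clones made by CRISPR editing and their isogenic wild-type counterparts, from four leukaemia lines, were exposed to a single 10 µM dose of each library compound for 48 h. The supernatant was then removed and CellTiter-Glo luminescence was read. Viability was reported as percent of the on-plate vehicle control.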
row,SMILES,cell viability [%]
1,COC(=O)C[C@](O)(CCCC(C)(C)O)C(=O)O[C@@H]1C(OC)=C[C@]23CCCN2CCc2cc4c(cc2[C@H]13)OCO4 [Homoharringtonine],4.23
2,Cc1cc(C)c(-c2csc(NC(=O)c3ccccc3)n2)c(C)c1,31.6
3,C=C1CCC[C@]2(C)C[C@]3(O)OC(=O)C(C)=C3C[C@@H]12 [Atractylenolide III],102
4,C[C@@H]1C[C@H]2[C@@H]3CCC4=CC(=O)C=C[C@]4(C)[C@@]3(Cl)[C@@H](O)C[C@]2(C)[C@@]1(OC(=O)c1ccco1)C(=O)CCl [Mometasone furoate],103
5,CC(=O)O[C@]1(C(C)=O)CC[C@H]2[C@@H]3CCC4=CC(=O)CCC4=C3[C@@H](c3ccc(N(C)C)cc3)C[C@@]21C [Ulipristal acetate],95.2

# System: MOLM14
# Assay: as above
# Conditions: 10 µM; SRSF2 genotype: SRSF2 P95H/wt
# Method in brief: as §1
row,SMILES,cell viability [%]
1,O=C(CCc1ccc(O)cc1)c1c(O)cc(O[C@@H]2O[C@H](CO)[C@@H](O)[C@H](O)[C@H]2O)cc1O [Trilobatin],89.2
2,CC(C)n1nc(-c2ccc3oc(N)nc3c2)c2c(N)ncnc21,13.6
3,COc1ccc(COc2ccc(Cc3cnc(N)nc3N)cc2OC)cc1,86.6
4,COc1cc(O)c(C(=O)Nc2nc(C(=O)NCCN(C(C)C)C(C)C)cs2)cc1OC [Acotiamide hydrochloride],97
5,CC(=O)N1C[C@H](O)C[C@H]1C(=O)O [Oxaceprol],96.1
6,C/C=C(/C)C(=O)O[C@H]1[C@@H](OC(=O)CC(C)C)c2c(ccc3ccc(=O)oc23)OC1(C)C [Praeruptorin E],69.4
7,CC(C)[C@H](O)C(=O)N[C@@H](C)C(=O)N[C@@H]1C(=O)N(C)CCc2ccccc21,109
8,O=C(O)C1=CO[C@@H](O[C@@H]2O[C@H](CO)[C@@H](O)[C@H](O)[C@H]2O)[C@@H]2C(CO)=CC[C@H]12 [Geniposidic acid],92.5
9,NC(=O)[C@@H]1CC[C@@H]2CN1C(=O)N2OS(=O)(=O)O [Avibactam sodium],108
10,Oc1cc(O)c2c(c1)OC(c1ccc(O)c(O)c1)C(OC1(c3ccc(O)c(O)c3)Oc3cc(O)cc(O)c3C(O)C1O)C2 (stereo not given) [Proanthocyanidins],89.9
11,CC(=O)OCC(=O)[C@@]1(O)[C@H](C)C[C@H]2[C@@H]3CCC4=CC(=O)C=C[C@]4(C)[C@@]3(F)[C@@H](O)C[C@@]21C [Dexamethasone acetate],103
12,CCNC1(C(N)=O)CCN(c2ncnc3c2nc(-c2ccccc2Cl)n3-c2ccc(Cl)cc2)CC1,78.2
13,COc1cc(Cc2cnc(N)nc2N)cc(OC)c1OC [Trimethoprim],102
14,CCOC(=O)CC(=O)N1CCSC1COc1ccccc1OC (stereo not given) [Moguisteine],100
15,O=C(O)C=CCCCCCCCO [Royal jelly acid],98.5
16,COc1cc2c(cc1O)CC[n+]1cc3c(OC)c(OC)ccc3cc1-2 [Jatrorrhizine chloride],97.6
17,CC(C)(C)S(=O)(=O)c1ccc2nccc(Nc3n[nH]c4ccc(F)cc34)c2c1,88
18,Nc1c(Br)cc(Br)cc1CN[C@H]1CC[C@H](O)CC1 [Ambroxol HCl],101
19,CN(C)CCCCC(=O)Nc1ccc(NC(=S)NC(=O)c2ccc(C(C)(C)C)cc2)cc1 [Tenovin-6],1.6
20,Nc1nc2n[nH]nc2c(=O)[nH]1 [Azaguanine-8],82.7

row,SMILES,cell viability [%]
1,OCCOCCN1CCN(C(c2ccccc2)c2ccc(Cl)cc2)CC1 (stereo not given) [Hydroxyzine 2HCl],86.6
2,c1cc2c(c3c1C[C@H]1c4cc5c(cc4CCN1C3)OCO5)OCO2 [Stylopine hydrochloride],88
3,COc1c(-c2ccc3cc(NS(C)(=O)=O)ccc3c2)cc(-n2ccc(=O)[nH]c2=O)cc1C(C)(C)C [S5402 Dasabuvir(ABT-333).cdx],88.3
4,OC[C@H]1O[C@@H](n2cnc3c(O)nc(O)nc32)[C@H](O)[C@@H]1O [Xanthosine],99.6
5,CCOc1ccccc1N=Nc1c(C)[nH]n(-c2nc(-c3ccccc3)cs2)c1=O,97.8
6,Cc1ccc([C@@H]2O[C@H](CO)[C@@H](O)[C@H](O)[C@H]2O)cc1Cc1ccc(-c2ccc(F)cc2)s1 [Canagliflozin],102
7,O=S1(=O)CCN(CN2CCS(=O)(=O)NC2)CN1 [Taurolidine],103
8,CC(=O)OCC(=O)[C@@]1(O)CC[C@H]2[C@@H]3CCC4=CC(=O)CC[C@]4(C)[C@@]3(F)[C@@H](O)C[C@@]21C [Fludrocortisone acetate],111
9,CCCCC(CC)COC(=O)C=Cc1ccc(OC)cc1 (stereo not given) [Octinoxate],99.5
10,NC(=O)c1ccc(-c2nc(-c3ccc4c(c3)OCCO4)c(-c3ccccn3)[nH]2)cc1,97.5
11,Cc1cc(-c2cc(C)c(NCCCS(=O)(=O)O)c(C)c2)cc(C)c1N,100
12,Cc1cn(-c2cc(NC(=O)c3ccc(C)c(Nc4nccc(-c5cnccn5)n4)c3)cc(C(F)(F)F)c2)cn1 [Radotinib],104
13,O=c1c2ccccc2oc2ccccc12 [Xanthone (Genicide)],105
14,Nc1nc2c(ncn2COCCO)c(=O)[nH]1 [Acyclovir (Aciclovir)],103
15,CC(=O)O[C@]1(C(C)=O)CC[C@H]2[C@@H]3C[C@H](C)C4=CC(=O)CC[C@]4(C)[C@H]3CC[C@@]21C [Medroxyprogesterone acetate],112
16,COC(=O)C[C@](O)(CCCC(C)(C)O)C(=O)O[C@@H]1C(OC)=C[C@]23CCCN2CCc2cc4c(cc2[C@H]13)OCO4 [Homoharringtonine],1.21
17,Cc1cc(C)c(-c2csc(NC(=O)c3ccccc3)n2)c(C)c1,45
18,C=C1CCC[C@]2(C)C[C@]3(O)OC(=O)C(C)=C3C[C@@H]12 [Atractylenolide III],102
19,C[C@@H]1C[C@H]2[C@@H]3CCC4=CC(=O)C=C[C@]4(C)[C@@]3(Cl)[C@@H](O)C[C@]2(C)[C@@]1(OC(=O)c1ccco1)C(=O)CCl [Mometasone furoate],82.7
20,CC(=O)O[C@]1(C(C)=O)CC[C@H]2[C@@H]3CCC4=CC(=O)CCC4=C3[C@@H](c3ccc(N(C)C)cc3)C[C@@]21C [Ulipristal acetate],82.3

# — the supplement of paper PMC10981050
